S16 F2sN tox: toxic to S16 Pmp22-F2sN Schwann cells; S16 Pmp22-F2sN Schwann cells viability, CellTiter-Glo, 24 h; Potency, µM (titrated, usually from 57.5 µM), inactives show top-dose activity change, negative = cytotoxicity, actives largely listed as cytotoxic; 0.48% of 43,000 active; note: potency is the fitted concentration of half-maximal effect; % is set by controls: 0 for no effect and ±100 for the full control effect; nearly all actives have a fitted effect of over 65% in size
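S16 Pmp22-F2sN Schwann cells (500-1,000/well) in phenol-red-free DMEM with 10% FBS received 23 nL compound by pin tool for 24 h at 37 °C. Viability was then read as CellTiter-Glo luminescence after 15 min at room temperature.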
OvCa metastasis: ovarian cancer metastasis inhibition, 3D TME model. SKOV3ip1-GFP adhesion/invasion on 3D omental model, fluorescence. Potency, µM (titrated, usually from 45.8 µM), inactives show at the top dose activity change, negative = inhibition, actives largely listed as inhibitors. 0.1% of 46,000 active. AID 1963576;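 note: potency is the fitted concentration of half-maximal effect; plate controls were DMSO wells for no effect and tomatine positive control wells for full effect; nearly all actives have a fitted effect of over 65% in size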
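qHTS, 4-pt dose (0.36-46 umol/L); SKOV3ip1-GFP, 1,200 cells/well, no FBS; primary omental fibroblast/mesothelial co-culture 48 h pre-grown; 2 h RT + 16 h 37 C; PBS wash, 4% PFA; GFP count 488/509 nm.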
PMP22 txn: modulates PMP22 transcription in S16 Schwann cells. Potency, µM (doses to about 57.5 µM), for inactives: top-dose activity change, negative = inhibition, most hits filed as inhibitors. AID 1508649. 2% of 43,000 active. S16 Pmp22-F2sN Schwann cells, FLuc/NLuc coincidence luminescence, 24 h; active = clear falling dose curves in both reporters; inconclusive = both reporters move, but less clearly or upward; inactive = either reporter flat; the % is the NLuc reporter signal; note: potency is the fitted concentration of half-maximal effect; % is set by controls: 0 for no effect and ±100 for the full control effect
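Transcriptional readout in edited S16(c9) cells: two luciferases reported from the Pmp22 locus, measured in turn after 24 h compound incubation.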
p53null 39C kill: selectivity test: cytotoxicity in p53 null cells, nonpermissive temperature. 0.97% of 55,000 active. AID 904. Potency, µM (series often up to 46.1 µM), for the others: at the highest dose activity, negative = cell killing, hits mostly cytotoxic. H1299 p53-null (neo) cells, 39C, ATPlite viability, 24 h;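 note: potency is the fitted concentration of half-maximal effect; 0% = DMSO only and -100% = full killing by 100 µM tamoxifen; nearly all actives have a fitted effect of over 50% in size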
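Temperature-shift cytotoxicity format: compound titrations on p53-null or A138V-expressing H1299 cells held 24 hr at 39C, cell ATP then measured, AC50 from Hill model.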
p53null 32C kill: kills p53 null cells at the permissive temperature; H1299-neo p53 null cells, ATP luminescence, 24 h, 32C; Potency, µM (doses to about 46.1 µM), for inactives: at the highest dose activity change, negative = cytotoxicity, hits mostly cytotoxic; 0.62% of 55,000 active;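 note: potency is the fitted concentration of half-maximal effect; 0% = DMSO only and -100% = full killing by 100 µM tamoxifen; nearly all actives have a fitted effect of over 55% in size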
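Cells lacking p53 (H1299-neo) are plated at 600 per well and allowed to settle overnight at 37C. Test compounds (up to 46 uM) are added and held 24 hours at 32C, then ATP is quantified by luminescence.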
pS6 MEF inh: mTORC1 pathway inhibition measured by phospho-rpS6 | Tsc2-/- p53-/- MEF, phospho-rpS6 immunofluorescence/PI, 24 h | Potency, µM (top dose mostly 38.3 µM), for inactives: at the top dose activity change, negative = inhibition, most hits filed as inhibitors | 0.78% of 44,000 active | AID 493208;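 note: potency is the fitted concentration of half-maximal effect; plate controls were DMSO for no effect and rapamycin for full effect; nearly all actives have a fitted effect of over 50% in size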
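Readout is phospho-S6 Alexa 488 signal normalized to PI per well, reported as % active cells with thresholds set from rapamycin (7.5 nM) and DMSO controls. Cells: Tsc2-/-, p53-/- MEFs, 24 hrs compound at 37 C; PI cell number serves as viability.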
NLuc sat counter: NanoLuc enzyme inhibition artifact for PMP22 screen | shares compounds with PMP22 txn | Secreted NLuc enzyme (filtered S16 cell medium), Nano-Glo luminescence | Potency, µM (highest dose often 57.5 µM), for inactives: at the top dose activity change, negative = inhibition, usual class: inhibitors | 4% of 690 active; note: potency is the fitted concentration of half-maximal effect; % is set by controls: 0 for no effect and ±100 for the full control effect
NLuc Km ctr: counter-screen for PMP22 expression modulators: NanoLuc inhibition at Km; shares compounds with PMP22 txn; secreted NLuc enzyme, coelenterazine luminescence, Km conditions; Potency, µM (top dose mostly 57.5 µM), for the others: at the highest dose activity change, negative = inhibition, most hits filed as inhibitors; 5% of 690 active; note: potency is the fitted concentration of half-maximal effect; % is set by controls: 0 for no effect and ±100 for the full control effect
FLuc counter: inhibits firefly luciferase, PMP22 counter-screen; Potency, µM (top dose mostly 57.5 µM), for the others: at the highest dose activity, negative = inhibition, actives largely listed as inhibitors; purified P. pyralis FLuc, luminescence, 10 min; shares compounds with PMP22 txn; 690 tested, under 10 active; AID 1508640; note: % of control where 0% means no effect
Target sequence (P08659 whole entry, looked up): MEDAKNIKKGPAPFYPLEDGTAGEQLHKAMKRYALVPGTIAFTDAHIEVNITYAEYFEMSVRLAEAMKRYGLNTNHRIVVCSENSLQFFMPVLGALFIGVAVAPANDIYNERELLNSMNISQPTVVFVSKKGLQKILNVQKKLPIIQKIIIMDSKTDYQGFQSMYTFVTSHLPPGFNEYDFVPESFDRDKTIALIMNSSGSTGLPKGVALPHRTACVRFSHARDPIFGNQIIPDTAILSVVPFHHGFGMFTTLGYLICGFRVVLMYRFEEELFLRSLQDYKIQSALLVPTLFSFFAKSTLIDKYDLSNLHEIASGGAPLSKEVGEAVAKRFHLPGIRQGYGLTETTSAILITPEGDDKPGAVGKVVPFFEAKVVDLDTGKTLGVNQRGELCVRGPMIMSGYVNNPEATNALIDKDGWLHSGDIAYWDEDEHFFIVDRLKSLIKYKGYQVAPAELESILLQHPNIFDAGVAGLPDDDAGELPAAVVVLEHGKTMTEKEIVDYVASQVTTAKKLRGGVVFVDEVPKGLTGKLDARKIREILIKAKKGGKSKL
S16 viab conf: confirmation of cytotoxicity in S16 Pmp22-F2sN Schwann cells (luciferase reporters placed in the Pmp22 gene); shares compounds with PMP22 txn; S16 Schwann cells viability, CellTiter-Glo ATP luminescence, 24 h; Potency, µM (series often up to 57.5 µM), inactives show top-dose activity change, negative = viability loss, actives largely listed as cytotoxic; 7% of 690 active; note: potency is the fitted concentration of half-maximal effect; % is set by controls: 0 for no effect and ±100 for the full control effect
PMP22 txn conf: confirmation of modulators of PMP22 gene transcription in S16 cells. shares compounds with PMP22 txn. S16 Schwann cells Pmp22-F2sN, dual luciferase, 24 h. Potency, µM (highest dose often 57.5 µM), inactives show top-dose activity change, negative = inhibition, hits mostly inhibitors. 22% of 690 active. AID 1508646; active = clear falling dose curves in both reporters; inconclusive = both reporters move, but less clearly or upward; inactive = either reporter flat; the % is the FLuc reporter signal; note: potency is the fitted concentration of half-maximal effect
PMP22 HiBiT cnf: rat PMP22 protein level modulation, confirmatory | S16 Schwann cells Pmp22-HiBiT, luminescence, 48 h | shares compounds with PMP22 txn | 95 tested, under 10 active | Potency, µM (doses to about 27.9 µM), without a hit: at the highest dose activity change, negative = inhibition, actives largely listed as inhibitors
Target sequence (P25094 whole entry, looked up): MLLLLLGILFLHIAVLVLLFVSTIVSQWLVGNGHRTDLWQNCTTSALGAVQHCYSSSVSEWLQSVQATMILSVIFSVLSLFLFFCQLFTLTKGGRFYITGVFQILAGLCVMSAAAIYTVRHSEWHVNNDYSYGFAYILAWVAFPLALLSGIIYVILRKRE
* = called active by the depositor; i = inactive; ? = inconclusive; / = not tested or not shown; [ ] = dose if it differs, or a comment. Only some compounds are listed: those with a hit (about 3.1% of all), similar ones and a draw of the others. Unless noted, calls come from the whole dose curve; as a rule, active = well fitted curve in the direction sought with a large enough effect; inconclusive = small, poorly fitted or top-dose-only effect, or another doubt; inactive = no such curve, though single readings can be large; an effect the other way counts as inactive or inconclusive.

SMILES	S16 F2sN tox	OvCa metastasis	PMP22 txn	p53null 39C kill	p53null 32C kill	pS6 MEF inh	NLuc sat counter	NLuc Km ctr	FLuc counter	S16 viab conf	PMP22 txn conf	others
COc1cc2ccccc2cc1C(=O)Nc1ccc2oc(-c3cccc(Cl)c3Cl)nc2c1	?	-2%	4.2µM*	37%	3%	?	-10%	1%	-28%	27µM*	12µM*
COc1ccc(Nc2nc3c(S(=O)(=O)c4ccc(C)cc4)nnn3c3ccsc23)cc1Cl	-9%	-3%	9µM*	?	-11%	-1%	-6%	-15%	-1%	?	?
COCCNc1oc(-c2ccc(COc3ccc(OC)cc3)o2)nc1C#N	-15%	2%	?	2%	-4%	-12%	?	-6%	-18%	?	-11%
CCCCc1nc2cc(C=CC(=O)NO)ccc2n1CCN(CC)CC	/	-10%	/	/	/	/	/	/	/	/	/
CC[C@H](C)n1cc(C)c2c(C(=O)NCc3c(C)cc(C)[nH]c3=O)cc(-c3ccc(N4CCNCC4)nc3)cc21	/	-19%	/	/	/	/	/	/	/	/	/
O=C(Nc1cc2cc[nH]c2cn1)c1ccccc1	/	7%	/	/	/	/	/	/	/	/	/
COc1ccc(NS(=O)(=O)c2ccc3[nH]c4c(c3c2)CCCC4)cc1OC	-10%	3%	14µM*	12%	-8%	-17%	-6%	?	2%	?	?
COc1ccc(-c2noc(CSc3nnc(-c4ccncc4)n3-c3ccccc3)n2)cc1	?	i	14µM*	-9%	-2%	-7%	?	?	-22%	-13%	6.1µM*
Cc1ccc(-n2c(C)cc(/C=C(\C#N)C(=O)Nc3ccc(C)c(C)c3)c2C)cc1	-1%	i	-10%	-11%	5%[9.22 µM]	1%	/	/	/	/	/
COc1ccc(NC(=O)c2oc3ccccc3c2NC(=O)Cc2ccc(F)cc2)c(OC)c1	2%	9%	13µM*	6%	-4%	?	-4%	-2%	3%	?	?	PMP22 HiBiT cnf=29%
CC(C)=CCCC(C)=CCCC(C)=CCCC(C)=CCCC(C)=CCCC(C)=CCCC(C)=CCCC(C)=CCCC(C)=CCO	/	10%	/	/	/	/	/	/	/	/	/
Cc1ccc(NCc2cc3cc4c(cc3n(CC(=O)Nc3ccc(F)cc3F)c2=O)OCCO4)cc1	11%	18%	?	5%	2%	?	/	/	/	/	/
Cc1ccccc1NC(=O)Cn1c(=O)n(Cc2ccco2)c(=O)c2cccnc21	16%	-4%	8%	-8%	-2%	4%	/	/	/	/	/
C#CCC(Cc1cnc2nc(N)nc(N)c2n1)c1ccc(C(=O)N[C@@H](CCC(=O)O)C(=O)O)cc1 (stereo partly specified)	/	20%	/	/	/	/	/	/	/	/	/
CC(C=CC=C(C)C=CC1=C(C)CCCC1(C)C)=CC=CC=C(C)C=CC=C(C)C=CC1=C(C)CCCC1(C)C	/	-3%	/	/	/	/	/	/	/	/	/
CCCc1cc(=O)n2[nH]c(-c3ccc(C)cc3)nc2n1	-13%	-5%	?	-31%	?	-2%	/	/	/	/	/
CCOC(=O)c1c(C)oc2nc(C)nc(NCCc3ccc(OCC)cc3)c12	-27%	-23%	14µM*	10%	-4%	6%	?	?	-10%	-11%	?
COc1cc(C2C(C(=O)OC(C)C)=C(C)N=C3SCCC(=O)N32)ccc1OCc1ccccc1 (stereo unspecified)	-15%	-18%	20µM*	7%	3%	2%	-5%	7%	-8%	?	-25%
Cc1nnc(N2CCC(C(=O)NCCc3ccccc3)CC2)c2nn(-c3ccc(Cl)cc3)c(C)c12	-13%	-6%	4%	?	6%	3%	/	/	/	/	/
CNC(=O)c1cc2c(n(-c3ccc(C)cc3)c1=O)CC(C)(C)CC2=O	12%	i	-7%	2%	5%	-4%	/	/	/	/	/
Cc1cc(C)cc(NC(=O)Cn2c(=O)n(CC(=O)NCCc3ccccc3)c(=O)c3ccccc32)c1	-4%	1%	?	?	?	-3%	/	/	/	/	/
COc1ccccc1Nc1nn2c(=O)c3ccc(C(=O)Nc4ccc(F)cc4)cc3nc2s1	21%	7%	3µM*	12%	-1%	-19%	-3%	4%	-17%	14µM*	5.8µM*	PMP22 HiBiT cnf=?
Cn1c(=O)oc2cc(S(=O)(=O)N3CCCC(C(=O)N4CCN(c5cccc(Cl)c5)CC4)C3)ccc21 (stereo unspecified)	-27%	-2%	13µM*	-6%	12%	-1%	-7%	-2%	7%	-6%	17µM*	PMP22 HiBiT cnf=?
CCOC(=O)c1cc2c(=O)n3ccccc3nc2n(C(C)C)c1=NC(=O)c1c(-c2c(F)cccc2Cl)noc1C	?	5%	11µM*	33%	12%	-1%	?	-16%	3%	18%	?
Cc1cc(C)cc(NC(=O)c2nnn(Cc3cccc(Br)c3)c2N)c1	-26%	2%	?	-20%	-2%	-18%	/	/	/	/	/

Screening data from PubChem BioAssay.
